Results reported in PubChem BioAssay AID2501 (Southern Research Specialized Biocontainment Screening …, 2010).
About 1,200 (55%) of roughly 2,200 compounds were called active. Cut-off not given; nearly all actives show IC50 up to about 92 µM. The set was probably picked from earlier hits. The list shows a part of the results.

assay: counter assay for TAg ATPase ADP read-out – biochemical, ADP-Hunter, fluorescence, counter-screen (AID 2501); settings: series mostly up to 100 µM;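 further: purified T antigen ATPase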

Row | Compound | IC50
1 | Cc1nnc(N/N=C/c2c(O)n(-c3cccc(C(F)(F)F)c3)c(=O)c3ccccc23)[nH]c1=O | 8.07 µM (active)
2 | C[C@@H]1O[C@@H](OC2C(O)C(OCCc3ccc(O)c(O)c3)OC(CO)C2OC(=O)/C=C/c2ccc(O)c(O)c2)[C@H](O)[C@H](O)[C@H]1O (some centres not stated) | 6.02 µM (active)
3 | Cc1cccc(OCC(=O)NC(=S)NNC(=O)c2ccncc2)c1 | inactive
4 | O=C1NN(c2ccccc2)C(=O)/C1=C\c1coc2ccc(O)cc2c1=O | 10.7 µM (active)
5 | Nc1ccc2nc(-c3cccs3)[nH]c2c1 | 3.65 µM (active)
6 | O=C(N/N=C/C=C\c1ccco1)c1ccccn1 | inactive
7 | O=S(=O)(O)c1cc(O)c2c(O)c(N=Nc3cc(Cl)ccc3O)c(S(=O)(=O)O)cc2c1 | 81.2 µM (active)
8 | COc1ccc(NCCc2ccccn2)cc1 | 2.41 µM (active)
9 | COc1cc(SC#N)ccc1N=Cc1c(C)[nH]n(-c2ccc(C)cc2)c1=O | inactive
10 | CSc1ccc(CCNC(=O)C2CCCN(S(=O)(=O)N3CCOCC3)C2)cc1 (configuration not stated) | inactive
11 | COc1ccc(S(=O)(=O)Nc2c(O)ccc3ccccc23)cc1OC | 54.9 µM (active)
12 | CCOc1cc(/C=N/NC(=O)Nc2ccccc2)ccc1O | 9.13 µM (active)
13 | CC(C)n1c(=S)[nH]c2c1c(=O)[nH]c(=O)n2C | 92 µM (active)
14 | O=C(COc1ncnc2sccc12)N1CCN(c2ccccc2)CC1 | inactive
15 | NC(=O)c1ccc(N2CCN(c3ccc(O)cc3)CC2)c([N+](=O)[O-])c1 | 7.83 µM (active)
16 | O=Nc1ccc(NOC(=O)c2ccccc2Br)cc1 | 22.1 µM (active)
17 | COc1cccc(C=Nc2ccc(N3CCOCC3)cc2)c1O | 5.29 µM (active)
18 | Cc1cc(Cl)ccc1OCCn1cncn1 | inactive
19 | Cn1cccc1/C=N/N1CCN(c2ccccn2)CC1 | 7.28 µM (active)
20 | COc1ccc(NC2CCCN(C(=O)c3c(C)noc3C)C2)cc1 (configuration not stated) | 6.38 µM (active)
21 | CN1C(=O)/C(=C/c2ccc(-c3ccccc3[N+](=O)[O-])o2)SC1=Nc1ccc(Cl)c(C(=O)O)c1 | 92.5 µM (active)
22 | NNC(=O)c1ccc(CN2CCCCC2)o1 | inactive
23 | CC1=C/C(=N\OS(=O)(=O)c2ccccc2)C(C(C)C)=CC1=O | inactive
24 | COc1cc(-c2nc(=S)[nH][nH]2)cc(OC)c1OC | 10.7 µM (active)
25 | Cc1cc([N+](=O)[O-])nn1CC(=O)NCc1ccccc1 | inactive

Row | Compound | IC50
26 | O=C(N/N=C/c1ccc(O)cc1)c1csc2ccccc12 | 4.27 µM (active)
27 | O=c1cc(CSc2ccc(Cl)cc2)[nH]c2[nH]n(-c3ccccc3)c(=O)c12 | 16.2 µM (active)
28 | Cc1cc2c(N=O)c(NO)ccc2[nH]1 | 24.4 µM (active)
29 | CN(C)c1ccc(NC(=O)CN2CCC(C(=O)c3ccc(F)cc3)CC2)cc1 | 3.05 µM (active)
30 | Cc1ccc2cc3c(N)[nH]nc3nc2c1 | 6.56 µM (active)
31 | N#CCSc1nc(-c2ccccc2)nc2ccccc12 | inactive
32 | CC1(C)C(/C=C/C=C/C=C/C=C2\N(CCCCS(=O)(=O)O)c3ccc4ccccc4c3C2(C)C)=[N+](CCCCS(=O)(=O)[O-])c2ccc3ccccc3c21 | 10.5 µM (active)
33 | Cc1cc(C)nc(SSc2nc(C)cc(C)n2)n1 | inactive
34 | O=C(CCN1C(=O)/C(=C\C=C\c2ccccc2)SC1=S)Nc1ccc(C(=O)O)cc1 | inactive
35 | CC1CCCN(c2ccc(N)cc2C(N)=O)C1 (configuration not stated) | 3.15 µM (active)
36 | COc1cc(/C=N/N(C)C)cc(Br)c1O | 3.75 µM (active)
37 | COc1cc(/C=C2\C(=O)NN(c3ccccc3)C2=O)cc([N+](=O)[O-])c1O | 59.3 µM (active)
38 | CC(=O)c1cc2c(O)c(O)ccc2o1 | 7.04 µM (active)
39 | CCOc1ccc(NCc2nnc(SCC(=O)Nc3cc(C)on3)n2-c2ccc(OC)cc2)cc1 | 13.5 µM (active)
40 | COc1cccc(C(=O)N(Cc2cc3cc(C)ccc3[nH]c2=O)C(C)C)c1 | inactive
41 | COc1ccc(/C=N/NC(=O)c2ccoc2C)cc1O | 5.08 µM (active)
42 | CN(C)c1ccc(NC2=C([N+](=O)[O-])CS(=O)(=O)C2)cc1 | 3.14 µM (active)
43 | CC(C)c1ccc(CNc2nnnn2C)cc1 | inactive
44 | CS(=O)(=O)c1ccc(NC(=O)CCN2C(=O)C3CCCCC3C2=O)cc1 (configuration not stated) | inactive
45 | CCCn1cnc2cc(NCc3cccc(OC)c3O)ccc21 | 4.87 µM (active)
46 | C#CCOCCOCCOCCNc1nc(N2CCN(C(=O)CCCCCCCCCCNC(=O)[C@H]([C@@H](C)CC)n3cc(CCCCN=C(N)N)nn3)CC2)nc(N2CCN(C(=O)CCCCCCCCCCNC(=O)[C@H]([C@@H](C)CC)n3cc(CCCCN=C(N)N)nn3)CC2)n1 | inactive
47 | O=C(N/N=C/c1ccc(O)c(O)c1)c1cccc(S(=O)(=O)N2CCCCC2)c1 | 10.5 µM (active)
48 | CC(NCC(=O)Nc1cc(S(=O)(=O)N2CCCCCC2)ccc1Cl)c1ccccc1 (configuration not stated) | inactive
49 | Cc1ccc(S(=O)(=O)/N=C2/NC(=O)/C(=C\c3ccco3)S2)cc1 | inactive
50 | O=C(/C=C/c1ccc(Br)o1)NCc1ccccc1 | inactive

Row | Compound | IC50
51 | Cc1c(/C=N/NC(=O)c2ccc(O)cc2)c2ccccn2c1C(=O)c1ccc(F)cc1 | inactive
52 | CC1(C)OC(=O)C(=NNc2ccc(O)cc2)C(=O)O1 | 3.09 µM (active)
53 | CC(=O)N1CCN(c2ccc(NCc3ccc(C)s3)cc2)CC1 | 3.62 µM (active)
54 | CN(C)c1ccc(NC(=O)c2ccc3nc[nH]c3c2)cc1 | 3.67 µM (active)
55 | COC(=O)CN(c1ccccc1F)S(=O)(=O)c1ccccc1 | inactive
56 | CCNC(=O)NC(=O)C(C)OC(=O)c1cc(S(=O)(=O)N2CCCCCC2)ccc1OC (configuration not stated) | inactive
57 | ClC(Cl)(c1nnnn1-c1ccccc1)c1nnnn1-c1ccccc1 | inactive
58 | COc1ccc(NC2CCCN(C(=O)CCn3cccn3)C2)cc1 (configuration not stated) | 5.33 µM (active)
59 | C=CCOc1ccc(CNc2ccc3[nH]c(=O)[nH]c3c2)cc1OCC | 3.26 µM (active)
60 | CCCSc1nc(O)c(C(c2ccc(OC)c(O)c2)c2c(O)nc(SCCC)n(C)c2=O)c(=O)n1C | inactive
61 | COc1cc(C(C)=O)ccc1OCC(O)Cn1nc(C)c(C(C)=O)c1C (configuration not stated) | 49.1 µM (active)
62 | O=C(CSc1cccc2cccnc12)N/N=C/c1ccc(O)cc1 | 4.35 µM (active)
63 | N#C/C(=C\c1ccc(O)c([N+](=O)[O-])c1)C(=O)NCc1ccccc1 | inactive
64 | COC(=O)CCC(=O)OC1(C)C(=O)C2=COC(c3ccc(OC)cc3)=CC2=C(Br)C1=O (configuration not stated) | inactive
65 | Cc1cc(NC(=O)c2noc3c2CCCCC3)no1 | inactive
66 | CC(C)c1ccc(C2CC(=O)N3CN(C)CSC3=C2C#N)cc1 (configuration not stated) | inactive
67 | CCn1c(SCC(=O)N/N=C/c2ccc(O)c(OC)c2)nc2ccccc21 | 6.63 µM (active)
68 | N#C/C(=C\c1ccc(O)c(O)c1)C(=O)Nc1cccc2ncccc12 | 4.88 µM (active)
69 | O=c1cc(CN2CCN(c3ccc(O)cc3)CC2)nc2scc(-c3ccccc3)n12 | 9.38 µM (active)
70 | O=c1c2ccccc2nc(COc2ccccc2)n1/N=C/c1ccc(O)c(O)c1 | 12.1 µM (active)
71 | Cc1cc(C)c2nc(-c3ccco3)cc(C(=O)O)c2c1 | inactive
72 | O=S(=O)(Nc1c(O)ccc2ccccc12)c1ccccc1 | inactive
73 | NC(=O)[C@@H]1CCCCNc2c(I)cc([N+](=O)[O-])cc2C(=O)N[C@@H](CCC(=O)O)C(=O)N[C@@H](CO)C(=O)N1 | inactive
74 | O=C1C2C3C=CC(CC3)C2C(=O)N1/N=C/c1ccc(O)c(O)c1 (configuration not stated) | 5.65 µM (active)
75 | CCN(CC)C(=O)c1cc([N+](=O)[O-])cc2c1-c1ccc([N+](=O)[O-])cc1C2=C(C#N)C#N | inactive

Row | Compound | IC50
76 | O=C(C1CC1)N1CCN(c2ccc(O)cc2)CC1 | 3.4 µM (active)
77 | COc1cc(/C=N/NC(=O)NC2CCCCC2)ccc1O | 3.75 µM (active)
78 | CCN(CC)S(=O)(=O)c1ccc(N2CCCCC2)c(NC(=O)/C=C/c2cc(OC)c(OC)c(OC)c2)c1 | inactive
79 | CCN(CC)c1ccc(NC(=O)c2cccnc2)cc1 | 8.35 µM (active)
80 | Cc1ccc(C(=O)C2CCN(CC(=O)Nc3ccc(N(C)C)cc3)CC2)cc1 | 6.37 µM (active)
81 | O=C(N/N=C/c1ccc(O)c(O)c1)c1cccc(S(=O)(=O)N2CCCC2)c1 | 4.88 µM (active)
82 | CCCCCn1c(=O)c2ccccc2n2c(=S)[nH]nc12 | 11.7 µM (active)
83 | O=C(O)C1OC(Oc2c(-c3ccc(O)c(O)c3)oc3cc(O)cc(O)c3c2=O)C(O)C(O)C1O (configuration not stated) | 8.72 µM (active)
84 | Nc1n[nH]c(=S)n1/N=C1/C(=O)Nc2ccccc21 | 9.5 µM (active)
85 | CC(C)(C)OC(=O)N/N=C/c1ccc(N2CCOCC2)s1 | 8.25 µM (active)
86 | Cc1cc(C)nc(NC(=O)c2ccc(Cl)cc2)n1 | inactive
87 | CCN(c1ccc(NC(=O)CN2C(=O)NC3(CCOc4ccccc43)C2=O)cc1)C(C)C (configuration not stated) | 11.1 µM (active)
88 | Cc1[nH][nH]c(=O)c1C(c1ccc(-c2cccc(Cl)c2)o1)c1c(C)[nH][nH]c1=O | inactive
89 | COC(=O)C1=C(O)/C(=C/c2cccc(OC)c2O)N=C1C | 6.57 µM (active)
90 | O=C(Nc1ccc(Nc2ccccc2)cc1)N1CCOCC1 | 3.84 µM (active)
91 | S=c1[nH]nc(NCCCN2CCOCC2)s1 | 52.3 µM (active)
92 | Nc1ccc(OC(=O)Nc2ccc(O)cc2)cc1 | 3.47 µM (active)
93 | Cc1cccc(N2NC(=O)/C(=C/c3ccc(-c4ccc(Cl)c(C(=O)O)c4)o3)C2=O)c1 | 31.9 µM (active)
94 | COc1ccc(NC2CCCN(C(=O)c3ccc(OC)o3)C2)cc1 (configuration not stated) | 10.4 µM (active)
95 | CC(=O)N(c1ccc2oc(=O)sc2c1)S(=O)(=O)c1ccccc1 | 62.1 µM (active)
96 | COc1cc(/C=N\Nc2nc(-c3cccs3)c(NC(C)=O)s2)ccc1O | 4.67 µM (active)
97 | COc1ccccc1CNC(=O)COC(=O)c1c(C)nn(-c2ccccc2)c1Cl | inactive
